According to PubChem BioAssay:
Several values for one entry are separate records, joined by “and”; a condition that tells them apart may be missing. Equal entries are not always repeated.

Assay: sensitizers of A549 cells to miR-34 induction, primary screen, imaging, A549 dox-inducible miR-34, nuclei and caspase counts (AID 1347080); also: test concentration not given here
Conditions: A549 miR-34 inducible, Hoechst nuclei count, 48 h; measured here: relative caspase fold change +Dox/-Dox

Row | SMILES | fold change
1 | CC[C@H](NC(C)C)[C@H](O)c1ccc(O)c2[nH]c(=O)ccc12 | 0.691 and 1.28
2 | COc1cc2nccc(Oc3ccc(NC(=O)Nc4ccc(F)cc4F)c(F)c3)c2cc1OC | 1.3 and 1.55
3 | O=c1[nH]nc(Sc2ncc([N+](=O)[O-])s2)n1-c1ccc2c(c1)OCCO2 | 0.969
4 | N[C@H](CSC(c1ccccc1)(c1ccccc1)c1ccccc1)C(=O)O | 1.4
5 | O=c1cc(-c2cccc3c2Sc2ccccc2S3)oc(N2CCOCC2)c1 | 1.11 and 2.27
6 | COc1nccc(-c2c(-c3ccc(F)cc3)ncn2C2CCC(O)CC2)n1 (stereo not drawn) | 0.79
7 | CCc1c2c(nc3ccc(O)cc13)-c1cc3c(c(=O)n1C2)COC(=O)[C@]3(O)CC | 3.45 and 2.11
8 | CCOc1cc(C(=O)Nc2ccc(Cl)c(-c3nc4ccccc4[nH]3)c2)cc(OCC)c1OCC | 0.843
9 | Oc1ccc2ccccc2c1SSc1c(O)ccc2ccccc12 | 1 and 0.368 and 2.34
10 | CC(Oc1ccc(O)cc1)(P(=O)(O)O)P(=O)(O)O | 0.597
11 | CCN(CC)CCCC(C)Nc1nc(C)cc(Nc2ccc3nc(C)cc(N)c3c2)n1 (stereo not drawn) | 0.421 and 1.06
12 | CN1C(=O)C(Cc2c[nH]c3ccccc23)NC1=S (stereo not drawn) | 0.523 and 1.02
13 | COc1ccc([C@@H]2CNC(=O)C2)cc1OC1CCCC1 | 0.878
14 | O=C1Nc2ccc(I)cc2/C1=C/c1cc(Br)c(O)c(Br)c1 | 1.44 and 1.3 and 0.748
15 | O=C(O)C1CCCN(CCC=C(c2ccccc2)c2ccccc2)C1 (stereo not drawn) | 1.12 and 1.07
16 | CCOc1ccc(Nc2nc(-c3c(C)nc4ccccn34)cs2)cc1 | 1.27
17 | Nc1ncnc2nc(-c3ccc(N4CCOCC4)nc3)cc(-c3cccc(Br)c3)c12 | 1.03

Row | SMILES | fold change
18 | Fc1ccc(Cl)cc1-c1nc(Nc2ccncc2)c2nccnc2n1 | 1.34
19 | Cc1cc(NC(=O)Nc2ccc(N(C)C)cc2)c2cc(F)cc(F)c2n1 | 0.91 and 0.717
20 | Cc1ccc(/C=N/NC(=O)c2ccccc2Oc2ccccc2)o1 | 1.34
21 | O=C(O)c1ccc2cc(-c3ccc(O)c(C45CC6CC(CC(C6)C4)C5)c3)ccc2c1 | 0.838
22 | COc1cc(OC)c(NC(=O)Nc2cc(C)on2)cc1Cl | 0.762 and 1.52
23 | NC(=O)c1ccc2[nH]ccc2c1 | 0.967 and 0.869
24 | Cc1[nH]c(/C=C2\C(=O)Nc3ccccc32)c(C)c1CCC(=O)O | 1.48
25 | CCOC(=O)C1=C(C)NC(=S)NC1c1cccc(O)c1 (stereo not drawn) | 1 and 0.625
26 | CCOC(=O)C1=C(N)Oc2ccc(Br)cc2C1C(C#N)C(=O)OCC (stereo not drawn) | 1.4
27 | Cc1cc(I)ccc1Nc1c(C(=O)NOCC2CC2)cc(F)c(F)c1F | 1.32
28 | COc1ccc(CCN(C)CCCOc2ccc(S(=O)(=O)c3c(C(C)C)c4ccccc4n3C)cc2)cc1OC | 0.864
29 | CCC(C)N(C)C(=O)c1cc2ccccc2c(-c2ccccc2Cl)n1 (stereo not drawn) | 1.99 and 1.15
30 | COC1CCC(C(=O)c2ccc3nc4c(cc3c2)CCCO4)CC1 (stereo not drawn) | 1.27
31 | O=C(O)c1ccc(-c2c[nH]c3ncc(-c4ccccc4)cc23)cc1C1CCCC1 | 0.684 and 1.96
32 | CC(C)[C@H](CO)Nc1nc(Nc2ccc(C(=O)O)c(Cl)c2)c2ncn(C(C)C)c2n1 | 0.706
33 | N#Cc1c(O)c2c(-c3ccc(-c4ccccc4O)cc3)csc2[nH]c1=O | 0.924 and 1.54
34 | O=c1[nH]c(-c2ccc(C(F)(F)F)cc2)nc2c1CSCC2 | 0.982 and 0.937 and 1.32

Same assay, conditions: A549 miR-34 inducible, Hoechst nuclei count, 48 h; measured here: total cells with miR-34 induction; stronger effect = lower value

Row | SMILES | cell count
35 | CC[C@H](NC(C)C)[C@H](O)c1ccc(O)c2[nH]c(=O)ccc12 | 8730 and 10200
36 | COc1cc2nccc(Oc3ccc(NC(=O)Nc4ccc(F)cc4F)c(F)c3)c2cc1OC | 1960 and 2970
37 | O=c1[nH]nc(Sc2ncc([N+](=O)[O-])s2)n1-c1ccc2c(c1)OCCO2 | 2070
38 | N[C@H](CSC(c1ccccc1)(c1ccccc1)c1ccccc1)C(=O)O | 7800
39 | O=c1cc(-c2cccc3c2Sc2ccccc2S3)oc(N2CCOCC2)c1 | 5990 and 5760
40 | COc1nccc(-c2c(-c3ccc(F)cc3)ncn2C2CCC(O)CC2)n1 (stereo not drawn) | 6910
41 | CCc1c2c(nc3ccc(O)cc13)-c1cc3c(c(=O)n1C2)COC(=O)[C@]3(O)CC | 1510 and 2070
42 | CCOc1cc(C(=O)Nc2ccc(Cl)c(-c3nc4ccccc4[nH]3)c2)cc(OCC)c1OCC | 5960
43 | Oc1ccc2ccccc2c1SSc1c(O)ccc2ccccc12 | 7700 and 7960 and 7720
44 | CC(Oc1ccc(O)cc1)(P(=O)(O)O)P(=O)(O)O | 9020
45 | CCN(CC)CCCC(C)Nc1nc(C)cc(Nc2ccc3nc(C)cc(N)c3c2)n1 (stereo not drawn) | 7920 and 8660
46 | CN1C(=O)C(Cc2c[nH]c3ccccc23)NC1=S (stereo not drawn) | 7790 and 8210
47 | COc1ccc([C@@H]2CNC(=O)C2)cc1OC1CCCC1 | 8940
48 | O=C1Nc2ccc(I)cc2/C1=C/c1cc(Br)c(O)c(Br)c1 | 8580 and 4160 and 8980
49 | O=C(O)C1CCCN(CCC=C(c2ccccc2)c2ccccc2)C1 (stereo not drawn) | 9290 and 8980
50 | CCOc1ccc(Nc2nc(-c3c(C)nc4ccccn34)cs2)cc1 | 2200
51 | Nc1ncnc2nc(-c3ccc(N4CCOCC4)nc3)cc(-c3cccc(Br)c3)c12 | 7250

Row | SMILES | cell count
52 | Fc1ccc(Cl)cc1-c1nc(Nc2ccncc2)c2nccnc2n1 | 8670
53 | Cc1cc(NC(=O)Nc2ccc(N(C)C)cc2)c2cc(F)cc(F)c2n1 | 6380 and 7970
54 | Cc1ccc(/C=N/NC(=O)c2ccccc2Oc2ccccc2)o1 | 7340
55 | O=C(O)c1ccc2cc(-c3ccc(O)c(C45CC6CC(CC(C6)C4)C5)c3)ccc2c1 | 1990
56 | COc1cc(OC)c(NC(=O)Nc2cc(C)on2)cc1Cl | 8290 and 9250
57 | NC(=O)c1ccc2[nH]ccc2c1 | 10600 and 9670
58 | Cc1[nH]c(/C=C2\C(=O)Nc3ccccc32)c(C)c1CCC(=O)O | 5970
59 | CCOC(=O)C1=C(C)NC(=S)NC1c1cccc(O)c1 (stereo not drawn) | 2900 and 8090
60 | CCOC(=O)C1=C(N)Oc2ccc(Br)cc2C1C(C#N)C(=O)OCC (stereo not drawn) | 6950
61 | Cc1cc(I)ccc1Nc1c(C(=O)NOCC2CC2)cc(F)c(F)c1F | 1290
62 | COc1ccc(CCN(C)CCCOc2ccc(S(=O)(=O)c3c(C(C)C)c4ccccc4n3C)cc2)cc1OC | 222
63 | CCC(C)N(C)C(=O)c1cc2ccccc2c(-c2ccccc2Cl)n1 (stereo not drawn) | 8810 and 6770
64 | COC1CCC(C(=O)c2ccc3nc4c(cc3c2)CCCO4)CC1 (stereo not drawn) | 8170
65 | O=C(O)c1ccc(-c2c[nH]c3ncc(-c4ccccc4)cc23)cc1C1CCCC1 | 2990 and 4050
66 | CC(C)[C@H](CO)Nc1nc(Nc2ccc(C(=O)O)c(Cl)c2)c2ncn(C(C)C)c2n1 | 8820
67 | N#Cc1c(O)c2c(-c3ccc(-c4ccccc4O)cc3)csc2[nH]c1=O | 10000 and 9660
68 | O=c1[nH]c(-c2ccc(C(F)(F)F)cc2)nc2c1CSCC2 | 4310 and 5060 and 7820
